# Data from PubChem BioAssay (NCI).
# About 83,000 compounds went through this panel and 20% of them were active in at least one assay; those are over-represented in the sample as a whole.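 Interpretation: 100, growth as untreated; towards 0, rising growth inhibition; 0, no net growth; 0 to -100, cell death. Compounds scoring below 10 were considered active.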 A number with no mark means an inactive call. Activity calls are given as the source filed them.
# How the values were obtained:
# Experiment in all cases: NCI-60 one-dose screen, 48 h (100 = growth as untreated, 0 = no growth, -100 = all killed)
# Details in all cases: 10 µM unless noted
# NCI-H23 lung = system: NCI-H23 lung
# NCI-H226 lung = system: NCI-H226 lung
# NCI-H322M lung = system: NCI-H322M lung
# HOP-62 NSCLC = system: HOP-62 NSCLC
# NCI-H460 lung = system: NCI-H460 lung
# NCI-H522 lung = system: NCI-H522 lung
# A549/ATCC NSCLC = system: A549/ATCC NSCLC
# 786-0 renal = system: 786-0 renal
# COLO 205 colon = system: COLO 205 colon
# DU-145 prostate = system: DU-145 prostate
# K-562 leukemia = system: K-562 leukemia
# MDA-MB-231 breast = system: MDA-MB-231 breast
# RXF 393 renal = system: RXF 393 renal
# SF-268 CNS = system: SF-268 CNS
# SF-295 CNS = system: SF-295 CNS
# SF-539 CNS = system: SF-539 CNS
# UACC-257 melanoma = system: UACC-257 melanoma
# HCT-15 colon = system: HCT-15 colon
# M14 melanoma = system: M14 melanoma
SMILES,growth (NCI-H23 lung),growth (NCI-H226 lung),growth (NCI-H322M lung),growth (HOP-62 NSCLC),growth (NCI-H460 lung),growth (NCI-H522 lung),growth (A549/ATCC NSCLC),growth (786-0 renal),growth (COLO 205 colon),growth (DU-145 prostate),growth (K-562 leukemia),growth (MDA-MB-231 breast),growth (RXF 393 renal),growth (SF-268 CNS),growth (SF-295 CNS),growth (SF-539 CNS),growth (UACC-257 melanoma),growth (HCT-15 colon),growth (M14 melanoma)
O=C1NCC(Nc2ccc(Br)cc2Cl)C(=O)N1 (configuration not stated),100%,109%,126%,113%,112%,93%,122%,103%,98%,119%,95.5%,104%,112%,105%,118%,98.9%,160%,107%,
Oc1ccccc1C=Nc1ccccc1N=Cc1ccccc1O.[Cu+2],33.1%,71.1%,51.1%,66%,84.1%,14.9%,66%,90.9%,83.7%,68.5%,36.7%,63.5%,104%,75.2%,68.6%,76%,45.4%,56.5%,65.2%
COc1cc(/C=C/C(=O)c2c(-c3ccc(F)cc3)nc3sc(C)nn23)cc(OC)c1OC,51.4%,38.9%,52.6%,9.53% (active),11.8%,-27% (active),12.2%,24.6%,33%,0.196% (active),2.54% (active),7.91% (active),,16.6%,49.6%,21.2%,46.6%,15.9%,34.9%
COc1cc(/C=C/C(=O)Nc2ccc3c(c2)/C(=C\c2cccn2C)C(=O)N3)cc(OC)c1OC,57%,67.3%,61.2%,45.5%,55.4%,5.66% (active),37.5%,54.8%,53.7%,63%,28.4%,36.5%,,69.3%,38.3%,56.7%,62%,32.5%,
